# Shown are actives, neighbours in structure and some others; about 2% of the full set was active somewhere.
# CHRM4 PAM: positive allosteric modulators of human muscarinic M4 receptor. P08173. CHO-K1 hM4/Gqi5, Fluo-8 calcium fluorescence, ACh EC20; 0% = ACh EC20, 100% = maximal ACh. 0.4% of 360,000 active. activation, % at 3 µM;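 active = activation above its plate's cutoff, the mean activation of sample wells plus 3 SD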
# Target sequence (P08173 whole entry, looked up): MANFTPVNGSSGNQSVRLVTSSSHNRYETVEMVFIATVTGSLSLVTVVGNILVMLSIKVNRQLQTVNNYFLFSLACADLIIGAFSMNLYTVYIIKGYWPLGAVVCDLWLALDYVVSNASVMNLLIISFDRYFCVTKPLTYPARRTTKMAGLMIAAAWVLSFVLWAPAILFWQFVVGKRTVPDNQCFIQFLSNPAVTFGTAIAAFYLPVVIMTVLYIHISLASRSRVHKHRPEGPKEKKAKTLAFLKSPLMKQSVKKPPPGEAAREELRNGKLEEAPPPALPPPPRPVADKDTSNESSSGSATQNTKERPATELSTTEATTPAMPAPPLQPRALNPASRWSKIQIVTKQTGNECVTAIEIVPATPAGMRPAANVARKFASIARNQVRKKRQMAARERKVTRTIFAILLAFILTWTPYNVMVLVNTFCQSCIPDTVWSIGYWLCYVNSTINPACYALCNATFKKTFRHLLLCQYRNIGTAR
# M1 PAM parental: M1 PAM counterscreen hit in parental CHO-K1 cells; ATP EC20, Fluo-8 calcium fluorescence; 0% at ATP EC20, 100% at ATP max; activation, % at 3 µM; 0.02% of 360,000 active;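 active = activation above the run cutoff, the mean activation of all test compounds plus 3 SD, cut at about 40% in these data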;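 also: peak over basal fluorescence ratio in a 140 s read after ATP addition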
# CHRM4 agonist: CHRM4 agonism in calcium assay | P08173 | CHO-K1 hM4/Gqi5, Fluo-8 calcium fluorescence; vehicle 0%, full acetylcholine response 100% | activation, % at 3 µM | 0.14% of 360,000 active | AID 624127;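 active = activation above the run mean over all test wells plus 3 SD, cut at about 32% in these data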;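 also: peak over basal fluorescence ratio per well then scaled between controls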
# CHO-K1 Ca antag: M1 antagonist counterscreen hit in parental CHO-K1 cells; 0.6% of 360,000 active; AID 602250; ATP-induced calcium, Fluo-8 fluorescence; inhibition, % at 3 µM;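 active = inhibition above a per-plate cutoff, the plate's mean sample inhibition plus 3 SD, cut at about 24% in these data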
# M4 antag: CHRM4 antagonism in calcium assay. 0.73% of 360,000 active. P08173. CHO-hM4 cells, ACh EC80, Fluo-8 calcium fluorescence. inhibition, % at 3 µM;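 active = inhibition above its plate's cutoff, the mean inhibition of sample wells plus 3 SD, cut at about 27% in these data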
# M1 ag parental: counter-screen for M1 agonists: effect in parental CHO-K1 cells; AID 602248; Fluo-8 calcium fluorescence; scaled to maximal ATP response, vehicle zero; activation, % at 3 µM; 0.48% of 360,000 active; in the data active = activation above about 15%;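 also: untransfected CHO-K1 host cells lacking M1 receptor as counterscreen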
# Hits are given with their value; . = inactive.
SMILES,CHRM4 PAM,M1 PAM parental,CHRM4 agonist,CHO-K1 Ca antag,M4 antag,M1 ag parental
CCN(CC)CCSc1nc2ccccc2n1Cc1ccccc1,.,.,.,.,36,.
CN(C)S(=O)(=O)c1cccc2c1C(=O)c1ccccc1C2=O,.,.,.,.,.,.
CC(C)(C)c1nc2ccccc2[nH]1,.,.,.,.,.,.
OC(CN1CCOCC1)Cn1c(-c2cccc(Cl)c2)nc2ccccc21 (centres undefined),.,.,.,27.8,.,.
CCOC(=O)NC(=O)/C(C#N)=C\Nc1sccc1C(=O)OC,.,.,.,.,.,18
Cc1ccc2nc(-c3ccc(N)cc3)sc2c1,13,.,.,.,.,.
NNC(=O)c1oc2nc(-c3cccs3)cc(-c3ccco3)c2c1N,26,.,.,.,.,.
O=C(/C=C/c1ccccc1Cl)c1ccc(O)cc1,.,.,.,.,.,.
CCSc1nnc([C@H](Cc2ccccc2)NC(=O)OC(C)(C)C)o1,.,.,.,.,.,.
CN(c1cc(Cl)c2c(c1)OCO2)c1cc2c(c3c1ccn3C)C1CCC2C1 (centres undefined),.,.,.,27,.,.
Cc1cc(C)n(-c2nc(NC(C)(C)C)nc(NC(C)(C)C)n2)n1,.,.,.,.,.,.
CSc1nncc(-c2ccc(F)cc2)n1,.,.,33.0,.,.,.
Cc1cccc(C(=O)Nc2ccc(C(=O)/C=C/c3ccncc3)cc2)c1,.,.,.,.,33,.
Cc1nn(-c2nc3ccccc3s2)c(C)c1Oc1ccccc1O,.,.,37,.,32,.
Cc1ccc(CNC(=O)CSc2nnc(CNC(=O)c3ccccc3)o2)cc1,23,.,.,.,.,.
Cc1noc(C)c1C(=O)OCC(=O)Nc1ccc(C(N)=O)cc1,.,.,.,.,.,.
NS(=O)(=O)c1ccc(CNC(=O)c2scc3c2CCCC3)cc1,.,.,.,.,.,.
CNC(C)C(=O)NC(C(=O)N1CCCC1C(=O)Nc1ccc2ncccc2c1)C(C)C (centres undefined),29,.,.,.,.,.
O=C(Nc1ccc(S(=O)(=O)Nc2ncccn2)cc1)c1ccc(Br)o1,.,.,.,.,.,18
O=C(N/N=C1\C/C(=N\NC(=O)c2ccncc2)c2ccccc21)c1ccncc1,.,.,.,.,.,.
CCN(CC)CCCNc1nc2ccccc2c2nc(-c3ccncc3)nn12,.,.,.,.,.,.
CN1CCCC(OC(=O)CCCCC(=O)OC2CCCN(C)C2)C1 (centres undefined),.,.,.,26,.,.
CCCS(=O)(=O)n1nc(-c2ccc(OC)cc2)cc1N,.,.,.,.,31,.
CCN(CC)CC#CCC(C)(c1ccccc1)c1ccccc1,.,.,.,.,63,.
CC1CCN(C(=O)COC(=O)c2ccc3ccccc3n2)CC1,.,.,.,.,.,.
SMILES,CHRM4 PAM,M1 PAM parental,CHRM4 agonist,CHO-K1 Ca antag,M4 antag,M1 ag parental
CCNC(=O)C1(C)CCCN(C(=O)c2nc(C)oc2C)C1 (centres undefined),.,.,.,.,.,.
Cc1ccccc1CS(=O)(=O)c1nnc([C@H](Cc2ccccc2)NC(=O)OC(C)(C)C)o1,.,.,.,.,79,.
COc1cccc(OC(=O)N2CCOCC2)c1,.,.,.,.,.,.
CCN(C1CCCCC1)S(=O)(=O)c1ccc(S(=O)(=O)NCc2ccncc2)cc1,.,.,.,.,.,18.1
OCc1nc2ccccc2n1Cc1ccc(Cl)cc1,.,.,.,.,.,.
COc1ccc(/C=N/Nc2snc(SC)c2C#N)cc1OC,.,.,.,.,.,.
CC1(C)C/C(=N\NC(=S)Nc2ccccc2F)c2cc(O)ccc2O1,.,.,.,.,.,.
COc1ccc(-c2nc3c4ccccc4ccn3c2Cc2ccsc2)cc1OC,.,.,.,24,.,.
COc1ccc(-c2cc(C(F)(F)F)nc(SCCC(=O)NCc3ccccc3)n2)cc1,.,.,.,29,.,.
Cc1ccc(S(=O)(=O)N2CCCC2)cc1C(=O)NC1CCCCC1,.,.,.,.,.,.
COc1ccc(C)cc1NC(=O)COC(=O)Cc1ccc(-c2ccccc2)cc1,.,.,.,.,.,.
CCOc1ccccc1CN1CCCC(C(=O)c2ccc(OC)c(OC)c2)C1 (centres undefined),.,.,.,.,.,.
Cc1cc(C)c(NC(=O)C2CCCO2)c(C)c1NC(=O)C1CCCO1 (centres undefined),.,.,.,.,.,.
COc1ccc(NC(=O)c2ccc(COc3ccccc3Br)o2)c(OC)c1,.,.,.,.,.,.
Cc1cc(C)c(OCC(=O)Nc2ccccc2N2CCOCC2)c(C)c1,.,.,.,.,34.7,17.1
O=C(NCc1ccccc1Cl)[C@H]1CCCN1C(=O)[C@H]1CCCN1C(=O)c1cccc2ccccc12,.,.,.,.,.,16
O=C(Nc1ccccc1N1CCCC1)c1ccc([N+](=O)[O-])cc1Cl,24.9,.,.,.,.,.
CCN(CC)CC#CCC(O)(c1ccccc1)c1ccccc1,.,.,.,.,32,.
CCOC(=O)c1[nH]ncc1CN1CCCC(C(=O)c2ccc(SC)cc2)C1 (centres undefined),.,.,.,.,.,.
CCC(C)[C@@H](NC(=O)OC(C)(C)C)c1nnc(S(=O)(=O)Cc2cccc(C)c2)o1 (some centres undefined),.,.,.,26,.,.
Cc1sc2nc(CN3CCOCC3)nc(N3CCC(C(N)=O)CC3)c2c1C,21,.,.,25,.,.
CSC1=NC=C(C#N)C2=NC(c3c(Cl)cccc3Cl)NN12 (centres undefined),.,.,.,.,.,.
COc1cc(NC2c3ccccc3C(=O)N2Cc2ccccc2Cl)cc(OC)c1 (centres undefined),.,.,.,.,.,.
Cc1ccc(S(=O)(=O)CC(=O)Nc2ccc3nc(C)sc3c2)cc1,.,.,.,.,.,.
CCN(CC)CCCN(C(=O)c1ccc(OC)cc1)c1nc(-c2ccc(OC)cc2)cs1,49,.,.,.,29,.
O=C(Nc1ccc(OC(F)(F)F)cc1)C1CCCN(C(=O)c2ccc(Cl)cc2)C1 (centres undefined),.,.,.,.,.,20
